# The list is not random: actives were taken first. Their share in the collection is about 10%.
# aGal spleen mod = qHTS Assay for Inhibitors and Activators of Human alpha-Galactosidase From Spleen Homogenate; Alpha-galactosidase A (Homo sapiens), P06280; human spleen homogenate, 4MU-alpha-Gal fluorescence, 40 min; Potency, µM (series often up to 80 µM), for inactives: top-dose activity change, negative = inhibition, usual class: inhibitors; actives 0.008% (n = 240,000); AID 2107, 2009;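 note: potency is the fitted concentration of half-maximal effect; 0% = enzyme with vehicle and -100% = no enzyme basal signal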
#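 Fluorogenic readout (Ex 365/Em 440 nm) of 4-methylumbelliferone released from 1 mM 4-MU-alpha-galactoside by spleen homogenate, 40 min at 37C, pH 5.0. Data normalized to no-enzyme and enzyme controls; Hill-equation AC50 from compound titrations.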
# ALOX12 inhib = qHTS Assay for Inhibitors of 12-hLO (12-human lipoxygenase). Polyunsaturated fatty acid lipoxygenase ALOX12 (Homo sapiens), P18054. purified 12-hLO, xylenol orange hydroperoxide absorbance. Potency, µM (series often up to 57.1 µM), inactives show at the top dose activity change, negative = inhibition, actives largely listed as inhibitors. actives 0.12% (n = 150,000). AID 1452, 2008; note: potency is the fitted concentration of half-maximal effect; nearly all actives have a fitted effect of over 55% in size
#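 Xylenol orange chromogenic assay: hydroperoxide from 12hLO oxidises Fe(II), giving red-shifted Fe(III)-XO absorbance. Conditions: 150 nM enzyme, 40 uM arachidonic acid, 25 mM Hepes pH 7.0, 0.01% Triton X-100, 30 min, room temperature.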
# ALDH1A1 block = qHTS Assay for Inhibitors of Aldehyde Dehydrogenase 1 (ALDH1A1) | Purified ALDH1A1, NADH fluorescence, propionaldehyde substrate | Potency, µM (highest dose often 75.3 µM), for the others: at the highest dose activity, negative = inhibition, usual class: inhibitors | actives 7.3% (n = 220,000); active = well fitted inhibition curve with a large enough effect, not every such curve was filed as active; inconclusive = small, poorly fitted or top-dose-only effect, or another doubt; inactive = no such curve, though single readings can be large or run the other way;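 note: potency is the fitted concentration of half-maximal effect; plate controls were no enzyme wells and a reference inhibitor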
# HPGD block = qHTS Assay for Inhibitors of HPGD (15-Hydroxyprostaglandin Dehydrogenase). 15-hydroxyprostaglandin dehydrogenase [NAD(+)] (Homo sapiens), P15428. actives 4.3% (n = 150,000). Potency, µM, without a hit: top-dose activity change, negative = inhibition, most hits filed as inhibitors. purified HPGD, NADH fluorescence kinetic, PGE2 substrate. AID 894, 2007; active = well fitted inhibition curve with a large enough effect, not every such curve was filed as active; inconclusive = small, poorly fitted or top-dose-only effect, or another doubt; inactive = no such curve, though single readings can be large or run the other way; note: potency is the fitted concentration of half-maximal effect
# Target sequence (P15428 whole entry, looked up): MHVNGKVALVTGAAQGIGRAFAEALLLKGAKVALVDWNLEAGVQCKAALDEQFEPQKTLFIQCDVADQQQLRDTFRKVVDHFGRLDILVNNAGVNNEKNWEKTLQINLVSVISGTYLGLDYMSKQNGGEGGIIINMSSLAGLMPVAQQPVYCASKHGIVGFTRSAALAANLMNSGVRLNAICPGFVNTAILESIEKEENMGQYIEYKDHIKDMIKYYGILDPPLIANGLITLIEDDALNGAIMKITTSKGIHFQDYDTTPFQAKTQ
#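 20 nM HPGD preincubated 15 min at room temperature with compound in 50 mM Tris-HCl pH 8, 0.01% Tween 20. Started with 1 mM NAD+ and 30 uM prostaglandin E2; NADH fluorescence (360/450 nm) read 5 times over 30-s intervals, last minus first.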
# PNC assembly inh = High Content Assay for Compounds that inhibit the Assembly of the Perinucleolar Compartment. PC3M PTB-GFP, PNC prevalence imaging, 16 h; active compounds read low. AID 2417, 2010. actives 3.1% (n = 140,000). activity change (PNC), negative = inhibition, % at 10 µM;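 active = readout at or below -70, meaning at least 70% loss of cells showing the perinucleolar compartment, a nuclear body marking cancer cells; inconclusive = readout between -30 and a set limit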;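 note: plate controls were DMSO wells for no effect and camptothecin positive control wells for full effect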
#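 Compounds are pinned in duplicate onto adhered PC3M cells stably expressing GFP-tagged PTB and incubated 16 h at 37 C. Cells are then fixed, nuclei stained with Hoechst, and PNC-positive cells counted.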
# GLA inh pH 4.5 = qHTS Assay for Inhibitors of Human alpha-Galactosidase at pH 4.5 | AID 1467, 2008 | Alpha-galactosidase A (Homo sapiens), P06280 | activity change, negative = inhibition, % at 105 µM | 230,000 tested, under 10 active | purified enzyme, 4-MU-alpha-Gal fluorescence, pH 4.5;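 note: 0% = full activity with enzyme and -100% = basal without enzyme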
# Active calls of the source: *; ? = inconclusive; nt = no result given; [ ] = another dose, or the depositor's remark. Unless noted, calls come from the whole dose curve; as a rule, active = well fitted curve in the direction sought with a large enough effect; inconclusive = small, poorly fitted or top-dose-only effect, or another doubt; inactive = no such curve, though single readings can be large; an effect the other way counts as inactive or inconclusive. Unless noted, % is set by controls: 0 for no effect and ±100 for the full control effect.
SMILES,aGal spleen mod,ALOX12 inhib,ALDH1A1 block,HPGD block,PNC assembly inh,GLA inh pH 4.5
Cc1cccc2sc(N(CCCN(C)C)C(=O)c3nc4ccccc4s3)nc12,1%,-1%,?,?,-118*,-5
Cc1ccccc1NC(=O)COc1ccc2oc(=O)cc(C)c2c1,1%,nt,?,nt,nt,4
O=C1CCCC2=C1C(c1ccccc1)CC(=O)N2c1ccc(F)cc1F (stereo not drawn),-19%,nt,13%,nt,nt,7
CCOC(=O)c1cc(C#N)c(N2CCN(C(=O)c3ccccc3)CC2)nc1C(F)(F)F,2%,nt,13µM*,nt,nt,-3
COc1cc2[nH]c(Cl)c([N+](=O)[O-])c2cc1OC,-6%,nt,nt,nt,nt,0
O=C(OCc1nc2ccccc2s1)c1cccc(S(=O)(=O)N2CCOCC2)c1,-21%,-6%,-7%,-18%,-100*,-7
CCOC(=O)CC1Sc2ccccc2NC1=S (stereo not drawn),-2%,nt,7.9µM*,nt,nt,-10
O=c1cc(CO)occ1O,2%,-9%,-2%,-2%,nt,-8
O=Cc1sc(N2CCOCC2)nc1-c1ccccc1,0%,nt,8.9µM*,nt,nt,1
Cc1c(Cc2ccccc2)sc(NC(=O)c2ccco2)c1C(N)=O,-1%,0%,?,?,-111*,1
COC(=O)[C@@H]1CC2=CC(=O)CC[C@]2(C)[C@@]23O[C@@H]2C[C@@]2(C)[C@H](CC[C@@]24CCC(=O)O4)[C@@H]13,-3%,-2%[0.00818 µM],-1%,-13%,nt,-4
CC(=O)Nc1nonc1-c1nc2ccccc2n1Cc1nnc(C)o1,10%,-3%,?,?,-87*,7
C[N+](C)(C)C(C1=CCCC1=O)c1ccccc1 (stereo not drawn),nt,nt,-15%[13.5 µM],-1%,nt,nt
Clc1cccc(-c2ccc(C=Nc3ccc(N4CCOCC4)cc3)o2)c1Cl,1%,nt,10µM*,nt,nt,9
O=C(Nc1cccc(C(=O)N2CCCC2)c1)c1ccccc1Cl,4%,4%,4µM*,-16%,-21,1
CCCCC(=O)NCCc1c(Cc2ccccc2)[nH]c2ccccc12,17%,-6%,?,16µM*,nt,-9
O=C(N/N=C/c1ccco1)c1cccc(N2Cc3ccccc3C2)c1,-4%,nt,20µM*,nt,nt,-5
CCOc1cc(CNCc2ccccn2)ccc1OCC(=O)NC1CCCCC1,6%,-2%,-12%,-3%,29,11
CCCCN(CC)C(=O)c1ccc(-c2ccccc2)cc1,-9%,0%,-3%,2µM*,28,6
O=C1c2ccccc2NC(c2ccc(-c3cccc([N+](=O)[O-])c3)o2)N1O (stereo not drawn),0%,-30%,14µM*,18µM*,?,-12
Cc1cc(C)nc(SCC(=O)c2ccc([N+](=O)[O-])cc2)n1,4%,-4%,?,-12%,1,2
O=C(c1ccc2c(c1)OCO2)N1CCCC1,9%,7%,?,?,-15,-5
COC(=O)c1ccc(OC(=O)CCc2cc(OC)c(OC)c(OC)c2)cc1,9%,nt,5%,nt,nt,7[21.1 µM]

# Source: PubChem
